According to the supplement of paper PMC12669032:

What follows are compounds tested on Roseburia intestinalis (assay: growth AUC relative to DMSO control (median of replicates) (fraction); higher = more growth (less inhibition), active = hit call of the paper). Conditions: 20 µM; 24 h;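 active = AUC reduced over 20% with Padj below 0.05 in at least 2 of 3 replicates; inactive = otherwise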.
Method in brief: (§1)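 Hourly OD600 readings over 24 h tracked anaerobic gut bacterial monocultures grown at 37 °C in mGAM from OD600 0.05 with 20 µM compound (1% DMSO). After the minimum OD was set to 0, area under the growth curve was normalised to the plate median of solvent-only wells, or to row and column medians on the industrial chemical plate. Values are medians of three biological replicates grown on separate days.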

Question: With COC(=O)/C(C)=C/OP(=S)(OC)OC as the compound, how does the “growth AUC” value read?
Answer: 0.981 (inactive)

Question: Which “growth AUC” value does the source give for COC(C)(C)CCCC(C)C/C=C/C(C)=C/C(=O)OC(C)C (stereo not drawn) here?
Answer: 1.01 (inactive)

Question: Which “growth AUC” value does the source give for CC(C)C(C(=O)OC(C#N)c1cccc(Oc2ccccc2)c1)c1ccc(OC(F)F)cc1 (stereo not drawn) here?
Answer: 0.977 (inactive)

Question: With CCOP(=S)(OCC)Oc1ccc(Cl)cc1Cl as the compound, how does the “growth AUC” value read?
Answer: 1.05 (inactive)

Question: With O=C1C(Cl)=C(Cl)C(=O)C(Cl)=C1Cl as the compound, how does the “growth AUC” value read?
Answer: 0.995 (inactive)

Question: Which “growth AUC” value does the source give for CCSCc1ccccc1OC(=O)NC here?
Answer: 1.01 (inactive)

Question: With CON(C)C(=O)Nc1ccc(Br)cc1 as the compound, how does the “growth AUC” value read?
Answer: 1.06 (inactive)

Question: Which “growth AUC” value does the source give for O=C1C2CC=CCC2C(=O)N1SC(Cl)(Cl)Cl (stereo not drawn) here?
Answer: 1.01 (inactive)

Question: Which “growth AUC” value does the source give for CCC(C)c1cc([N+](=O)[O-])cc([N+](=O)[O-])c1OC(=O)C=C(C)C (stereo not drawn) here?
Answer: 0.948 (inactive)

Question: How did the “growth AUC” value turn out when CSc1nnc(C(C)(C)C)c(=O)n1N was run?
Answer: 1.06 (inactive)

Question: With N#CCNC(=O)c1cnccc1C(F)(F)F as the compound, how does the “growth AUC” value read?
Answer: 1 (inactive)

Question: With CN(C)S(=O)(=O)N(SC(F)(Cl)Cl)c1ccccc1 as the compound, how does the “growth AUC” value read?
Answer: 0.993 (inactive)

Question: How did the “growth AUC” value turn out when CC(Cc1ccc(C(C)(C)C)cc1)CN1CCCCC1 (stereo not drawn) was run?
Answer: 0.976 (inactive)

Question: NC(=O)/N=C1/SCCN1Cc1ccc(Cl)nc1 was tested. Which “growth AUC” value did it give?
Answer: 0.989 (inactive)

Question: For O=C(O)COc1ccc(Cl)cc1Cl, which “growth AUC” value is on record?
Answer: 1.03 (inactive)

Question: For COc1ncc(F)c2nc(S(=O)(=O)Nc3c(F)cccc3F)nn12, which “growth AUC” value is on record?
Answer: 1.02 (inactive)

Question: COC(=O)c1cc(Oc2ccc(Cl)cc2Cl)ccc1[N+](=O)[O-] was tested. Which “growth AUC” value did it give?
Answer: 0.891 (inactive)

Question: With CCO/N=C(\CC)C1=C(O)CC(c2c(C)cc(C)cc2C)CC1=O (stereo not drawn) as the compound, how does the “growth AUC” value read?
Answer: 0.945 (inactive)

Question: CCc1cnc(C2=NC(C)(C(C)C)C(=O)N2)c(C(=O)O)c1 (stereo not drawn) was tested. Which “growth AUC” value did it give?
Answer: 1.02 (inactive)

Question: How did the “growth AUC” value turn out when CCOP(=S)(OCC)Oc1ccc([N+](=O)[O-])cc1 was run?
Answer: 1.01 (inactive)

Question: How did the “growth AUC” value turn out when OC(Cc1ccccc1Cl)(Cn1cncn1)C1(Cl)CC1 (stereo not drawn) was run?
Answer: 1.05 (inactive)

Question: For CCN(CC)c1c([N+](=O)[O-])cc(C(F)(F)F)c(N)c1[N+](=O)[O-], which “growth AUC” value is on record?
Answer: 0.984 (inactive)

Question: CCOP(=S)(OCC)SCn1nnc2ccccc2c1=O was tested. Which “growth AUC” value did it give?
Answer: 1.11 (inactive)

Question: For CS(=O)(=O)NC(=O)c1cc(Oc2ccc(C(F)(F)F)cc2Cl)ccc1[N+](=O)[O-], which “growth AUC” value is on record?
Answer: 0.966 (inactive)

Question: For Cc1ccn2nc(S(=O)(=O)Nc3c(F)cccc3F)nc2n1, which “growth AUC” value is on record?
Answer: 0.997 (inactive)

Question: How did the “growth AUC” value turn out when CC(C)OC(=O)Nc1cccc(Cl)c1 was run?
Answer: 0.906 (inactive)

Question: How did the “growth AUC” value turn out when COc1nc(C)nc(NC(=O)NS(=O)(=O)c2ccccc2Cl)n1 was run?
Answer: 0.995 (inactive)

Question: CN=C=S was tested. Which “growth AUC” value did it give?
Answer: 0.997 (inactive)

Question: Which “growth AUC” value does the source give for COP(=O)(OC)OC=C(Cl)Cl here?
Answer: 0.985 (inactive)

Question: For COC(=O)C1(O)c2ccccc2-c2ccccc21, which “growth AUC” value is on record?
Answer: 1 (inactive)

Question: Which “growth AUC” value does the source give for COc1cc(Cl)c(OC)cc1Cl here?
Answer: 1.04 (inactive)

Question: CC1(C)C(C=C(Cl)Cl)[C@@H]1C(=O)O[C@@H](C#N)c1ccc(F)c(Oc2ccccc2)c1 (stereo partly drawn) was tested. Which “growth AUC” value did it give?
Answer: 0.916 (inactive)

Question: For C=CCC1=C(C)C(OC(=O)[C@@H]2[C@@H](C=C(C)C)C2(C)C)CC1=O (stereo partly drawn), which “growth AUC” value is on record?
Answer: 1.05 (inactive)

Question: For O=C(O)CNCP(=O)(O)O, which “growth AUC” value is on record?
Answer: 0.966 (inactive)

Question: For CN/C(=N\[N+](=O)[O-])NCc1cnc(Cl)s1, which “growth AUC” value is on record?
Answer: 1.05 (inactive)

Question: How did the “growth AUC” value turn out when COP(=S)(OC)Oc1cc(Cl)c(I)cc1Cl was run?
Answer: 0.974 (inactive)

Question: How did the “growth AUC” value turn out when O=C1OCC2C1C1(Cl)C(Cl)=C(Cl)C2(Cl)C1(Cl)Cl (stereo not drawn) was run?
Answer: 0.975 (inactive)

Question: Which “growth AUC” value does the source give for Nc1cnn(-c2ccccc2)c(=O)c1Cl here?
Answer: 1.1 (inactive)

Question: CC1(C)CON(Cc2ccccc2Cl)C1=O was tested. Which “growth AUC” value did it give?
Answer: 0.896 (inactive)

These compounds were tested on Streptococcus salivarius in the same assay as above. Conditions: 20 µM; 24 h.
Method in brief: as §1

Question: How did the “growth AUC” value turn out when COC(=O)/C(C)=C/OP(=S)(OC)OC was run?
Answer: 1.01 (inactive)

Question: How did the “growth AUC” value turn out when COC(C)(C)CCCC(C)C/C=C/C(C)=C/C(=O)OC(C)C (stereo not drawn) was run?
Answer: 1.01 (inactive)

Question: CC(C)C(C(=O)OC(C#N)c1cccc(Oc2ccccc2)c1)c1ccc(OC(F)F)cc1 (stereo not drawn) was tested. Which “growth AUC” value did it give?
Answer: 0.993 (inactive)

Question: CCOP(=S)(OCC)Oc1ccc(Cl)cc1Cl was tested. Which “growth AUC” value did it give?
Answer: 1.04 (inactive)

Question: Which “growth AUC” value does the source give for O=C1C(Cl)=C(Cl)C(=O)C(Cl)=C1Cl here?
Answer: 1.01 (inactive)

Question: Which “growth AUC” value does the source give for CCSCc1ccccc1OC(=O)NC here?
Answer: 1.02 (inactive)

Question: With CON(C)C(=O)Nc1ccc(Br)cc1 as the compound, how does the “growth AUC” value read?
Answer: 0.999 (inactive)

Question: Which “growth AUC” value does the source give for O=C1C2CC=CCC2C(=O)N1SC(Cl)(Cl)Cl (stereo not drawn) here?
Answer: 1.05 (inactive)

Question: CCC(C)c1cc([N+](=O)[O-])cc([N+](=O)[O-])c1OC(=O)C=C(C)C (stereo not drawn) was tested. Which “growth AUC” value did it give?
Answer: 0.872 (inactive)

Question: For CSc1nnc(C(C)(C)C)c(=O)n1N, which “growth AUC” value is on record?
Answer: 1.01 (inactive)

Question: How did the “growth AUC” value turn out when N#CCNC(=O)c1cnccc1C(F)(F)F was run?
Answer: 0.995 (inactive)

Question: CN(C)S(=O)(=O)N(SC(F)(Cl)Cl)c1ccccc1 was tested. Which “growth AUC” value did it give?
Answer: 0.998 (inactive)

Question: How did the “growth AUC” value turn out when CC(Cc1ccc(C(C)(C)C)cc1)CN1CCCCC1 (stereo not drawn) was run?
Answer: 1 (inactive)

Question: With NC(=O)/N=C1/SCCN1Cc1ccc(Cl)nc1 as the compound, how does the “growth AUC” value read?
Answer: 1.04 (inactive)

Question: O=C(O)COc1ccc(Cl)cc1Cl was tested. Which “growth AUC” value did it give?
Answer: 0.989 (inactive)

Question: Which “growth AUC” value does the source give for COc1ncc(F)c2nc(S(=O)(=O)Nc3c(F)cccc3F)nn12 here?
Answer: 1 (inactive)

Question: COC(=O)c1cc(Oc2ccc(Cl)cc2Cl)ccc1[N+](=O)[O-] was tested. Which “growth AUC” value did it give?
Answer: 1.02 (inactive)

Question: For CCO/N=C(\CC)C1=C(O)CC(c2c(C)cc(C)cc2C)CC1=O (stereo not drawn), which “growth AUC” value is on record?
Answer: 0.967 (inactive)

Question: For CCc1cnc(C2=NC(C)(C(C)C)C(=O)N2)c(C(=O)O)c1 (stereo not drawn), which “growth AUC” value is on record?
Answer: 1.02 (inactive)

Question: For CCOP(=S)(OCC)Oc1ccc([N+](=O)[O-])cc1, which “growth AUC” value is on record?
Answer: 0.93 (inactive)

Question: For OC(Cc1ccccc1Cl)(Cn1cncn1)C1(Cl)CC1 (stereo not drawn), which “growth AUC” value is on record?
Answer: 0.998 (inactive)

Question: Which “growth AUC” value does the source give for CCN(CC)c1c([N+](=O)[O-])cc(C(F)(F)F)c(N)c1[N+](=O)[O-] here?
Answer: 1.03 (inactive)

Question: Which “growth AUC” value does the source give for CCOP(=S)(OCC)SCn1nnc2ccccc2c1=O here?
Answer: 0.993 (inactive)

Question: How did the “growth AUC” value turn out when CS(=O)(=O)NC(=O)c1cc(Oc2ccc(C(F)(F)F)cc2Cl)ccc1[N+](=O)[O-] was run?
Answer: 0.917 (inactive)

Question: With Cc1ccn2nc(S(=O)(=O)Nc3c(F)cccc3F)nc2n1 as the compound, how does the “growth AUC” value read?
Answer: 0.965 (inactive)

Question: For CC(C)OC(=O)Nc1cccc(Cl)c1, which “growth AUC” value is on record?
Answer: 0.981 (inactive)

Question: COc1nc(C)nc(NC(=O)NS(=O)(=O)c2ccccc2Cl)n1 was tested. Which “growth AUC” value did it give?
Answer: 0.992 (inactive)

Question: How did the “growth AUC” value turn out when CN=C=S was run?
Answer: 0.994 (inactive)

Question: For COP(=O)(OC)OC=C(Cl)Cl, which “growth AUC” value is on record?
Answer: 1.03 (inactive)

Question: Which “growth AUC” value does the source give for COC(=O)C1(O)c2ccccc2-c2ccccc21 here?
Answer: 1 (inactive)

Question: COc1cc(Cl)c(OC)cc1Cl was tested. Which “growth AUC” value did it give?
Answer: 1.04 (inactive)

Question: CC1(C)C(C=C(Cl)Cl)[C@@H]1C(=O)O[C@@H](C#N)c1ccc(F)c(Oc2ccccc2)c1 (stereo partly drawn) was tested. Which “growth AUC” value did it give?
Answer: 1 (inactive)

Question: C=CCC1=C(C)C(OC(=O)[C@@H]2[C@@H](C=C(C)C)C2(C)C)CC1=O (stereo partly drawn) was tested. Which “growth AUC” value did it give?
Answer: 1.01 (inactive)

Question: For O=C(O)CNCP(=O)(O)O, which “growth AUC” value is on record?
Answer: 1.03 (inactive)

Question: How did the “growth AUC” value turn out when CN/C(=N\[N+](=O)[O-])NCc1cnc(Cl)s1 was run?
Answer: 1 (inactive)

Question: For COP(=S)(OC)Oc1cc(Cl)c(I)cc1Cl, which “growth AUC” value is on record?
Answer: 0.936 (inactive)

Question: O=C1OCC2C1C1(Cl)C(Cl)=C(Cl)C2(Cl)C1(Cl)Cl (stereo not drawn) was tested. Which “growth AUC” value did it give?
Answer: 0.986 (inactive)

Question: With Nc1cnn(-c2ccccc2)c(=O)c1Cl as the compound, how does the “growth AUC” value read?
Answer: 1.1 (inactive)

Question: For CC1(C)CON(Cc2ccccc2Cl)C1=O, which “growth AUC” value is on record?
Answer: 0.87 (inactive)
